# This is a sample that favours compounds with a hit; in the whole collection about 17% have one here.
# DT40 TDP1 no CPT: qHTS for Inhibitors of human tyrosyl-DNA phosphodiesterase 1 (TDP1): qHTS in cells in absence of CPT. 420,000 tested, 15% active. DT40 Tdp1-/- hTDP1 cells, no CPT, ATP luminescence, 48 h. AID 686978, 2013. Potency, µM (doses to about 46.2 µM), without a hit: top-dose activity change, negative = growth inhibition, usual class: inhibitors; further: on the % scale 0 is the no-effect control and ±100 the full control effect; nearly all actives have a fitted effect of over 55% in size
#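 DT40 Tdp1-/-;hTDP1 cells, no CPT (DMSO vehicle only), 400 cells/well; compounds pin-transferred; ≥48 hr, 37 °C; CellTiter-Glo 30 min RT dark, luminescence read.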
# HT1080NT lethal: qHTS for induction of synthetic lethality in tumor cells producing 2HG: qHTS for the HT-1080-NT fibrosarcoma cell line; 360,000 tested, 1.6% active; Potency, µM (titrated, usually from 46.1 µM), for inactives: at the highest dose activity, negative = less viability, actives largely listed as cytotoxic; HT-1080-NT fibrosarcoma viability, CellTiter-Glo ATP luminescence, 48 h; AID 686970, 2013;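 further: NT is the 2HG producing partner of a matched IDH1 knockdown line; 0% = DMSO-treated cells and -100% = media-only wells without cells; nearly all actives have a fitted effect of over 55% in size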
#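 Viability of the 2HG-overproducing fibrosarcoma line after 48 hours of compound exposure at 37 degrees C was determined by luminescence with CellTiter-Glo, and concentration-effect curves were then fitted and categorized.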
# HepG2 viability: qHTS for Inhibitors of TGF-b: Cytotox Counterscreen; AID 588856, 2011; Potency, µM (top dose mostly 46.1 µM), for inactives: top-dose activity change, negative = cytotoxicity, actives largely listed as cytotoxic; HepG2 CAGA-GFP viability, ATP luminescence, 18 h; 410,000 tested, 0.76% active
#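 CellTiter-Glo luminescence gave cytotoxicity after 18 hours at 37 degrees C. The cells were HepG2 CAGA-GFP in 1% FBS DMEM, stimulated with 500 pg/mL TGF-beta after compound addition. %Activity was normalised to no-cell wells (complete cell-killing) and DMSO (no toxicity), and curves were fitted and classified.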
# HT1080 IDH1KD tx: qHTS for induction of synthetic lethality in tumor cells producing 2HG: qHTS for the HT-1080-IDH1KD cell line; AID 686971, 2013; 360,000 tested, 2% active; Potency, µM (highest dose often 46.1 µM), for the others: at the top dose activity, negative = toxicity, usual class: cytotoxic; HT-1080 IDH1 knockdown viability, ATP luminescence, 48 h;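 further: 0% = DMSO wells and -100% = cell-free medium wells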
#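 After a 2 h attachment period, IDH1KD HT-1080 cells took pin-transferred compound for 48 h at 37 °C; ATP-based luminescence after 10 min room-temperature reagent incubation reported viability.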
# TGFb inhibitor: qHTS for Inhibitors of TGF-b; HepG2 CAGA-GFP TGF-b/SMAD3 reporter, GFP fluorescence, 18 h; TGF-beta stimulated, 500 pg/mL final; AID 588855, 2011; 410,000 tested, 1.2% active; Potency, µM (highest dose often 46.1 µM), inactives show top-dose activity, negative = inhibition, actives largely listed as inhibitors; further: on the % scale 0 is the no-effect control and ±100 the full control effect; nearly all actives have a fitted effect of over 65% in size
#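 First, reporter cells (HEPG2 CAGA-GFP) rested 2 h at 37 degrees C. Next, compounds were pinned in and TGF-beta added to 500 pg/mL final. After 18 h, GFP was imaged per cell and summed per well.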
# TDP1 cell CPT: qHTS for Inhibitors of human tyrosyl-DNA phosphodiesterase 1 (TDP1): qHTS in cells in presence of CPT | Potency, µM (titrated, usually from 46.2 µM), without a hit: at the top dose activity change, negative = growth inhibition, usual class: inhibitors | 420,000 tested, 12% active | chicken DT40 Tdp1-/-;hTDP1 cells + 20 nM CPT, ATP luminescence, 48 h; further: on the % scale 0 is the no-effect control and ±100 the full control effect; nearly all actives have a fitted effect of over 55% in size
#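 Chicken DT40 Tdp1-/- cells stably complemented with human TDP1 were seeded at 400 cells/well in medium containing 20 nM camptothecin, exposed to pin-transferred compounds, and grown at 37 °C for at least 48 hr. Viability was read as ATP luminescence.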
# Numbers without * were called inactive; ? = inconclusive; . = no result shown; [ ] = another dose, or the depositor's remark. The call rests on the fitted dose curve; in most records, active means well fitted curve in the direction sought with a large enough effect; inconclusive means small, poorly fitted or top-dose-only effect, or another doubt; inactive means no such curve, though single readings can be large; an effect the other way counts as inactive or inconclusive. Potency means the concentration at half of the fitted maximal effect.
SMILES,DT40 TDP1 no CPT,HT1080NT lethal,HepG2 viability,HT1080 IDH1KD tx,TGFb inhibitor,TDP1 cell CPT
CC1CCCCN1CC(O)COCCC12CC3CC(CC(C3)C1)C2 (configuration not stated),18µM*,?,-34%,?,-6%,15µM*
Cc1cc(-n2c(C)nc3ccccc3c2=O)ccc1NC(=O)c1ccc(C)c([N+](=O)[O-])c1,5.2µM*,.,-7%,.,-21%,7.3µM*
COc1ccc(CN2C[C@H](Cc3ccccc3)[C@@H](CC(=O)Nc3ccccc3)C2=O)cc1,16µM*,-25%,-13%,-8%,?,22µM*
COc1ccc(C(N)c2csc(Nc3ncccn3)n2)cc1 (configuration not stated),?,-14%,-7%,-15%,2%,?
CCN(CC)CCNC(=O)c1ccc(NC(=O)Cc2ccccc2F)cc1,-4%,-8%,1%,-4%,1%,18%
Cc1cccc(-c2nc3c4ccccc4nc(N4CCN(c5ccccc5F)CC4)n3n2)c1,-8%,.,-13%,.,-2%,-2%
O=C(OCN1C(=O)C(=O)c2ccccc21)c1ccc(Cl)cc1,11%,4%,5%,7%,-10%,?
COc1cc2nc(CC(O)c3nc4cc(OC)c(OC)cc4[nH]3)[nH]c2cc1OC (configuration not stated),6.3µM*,.,6%,.,1%,7.1µM*
CC(C)Cn1nc(NC(=O)c2cccs2)c2cc3ccccc3nc21,8.2µM*,-4%,-12%,-10%,?,?
Cc1cccc(NC(=O)CSc2nc(=O)n(Cc3cccnc3)c3c2CCC3)c1C,-21%,.,-8%,.,-5%,9%
COC(=O)C(CC(=O)c1ccc(Br)cc1)n1ccnc1 (configuration not stated),1.3µM*,.,7.9µM*,.,4.5µM*,1.4µM*
CCn1c(CCNC(=O)c2ccc(C)cc2)nnc1SCc1ccc(Cl)c(Cl)c1,23µM*,-13%,1%,-13%,?,21µM*
CCCCc1c(C)nn(-c2nnc3c4ccccc4n(C)c3n2)c1C,23µM*,-20%,-11%,-3%,-26%,23µM*
CCOC(=O)c1sc(N(Cc2ccccc2)C(=O)CCl)nc1C,21µM*,?,-173%,18µM*,?,?
O=C(c1ccc2c(c1)OCO2)C1CCCN(Cc2cccn2-c2cccnc2)C1 (configuration not stated),15µM*,-14%,-22%,-23%,-1%,23µM*
COc1ccc(-c2nc3cnc(N4CCNCC4)nc3n(-c3ccccc3)c2=O)cc1,15µM*,.,.,.,.,21µM*
CCCCSCCCNC(=O)c1c[nH]c2ccc(S(=O)(=O)Nc3cccc(OC)c3)cc2c1=O,21µM*,.,-21%,.,-22%,21µM*
CC(C)(C)OC(=O)C[C@@H]1C/C=C\C[C@H](CC(=O)N[C@@H](CO)Cc2ccccc2)C(=O)N[C@H](C(C)(C)C)COC1=O,18µM*,9%,-17%,17%,-15%,21µM*
COc1cc(Cl)c(C)cc1NC(=O)CC1CCCC1,-22%,-6%,-11%,0%,-1%,9%
COc1ccc(Cl)cc1NC(=O)CN(C)C(=O)c1ccc(COc2ccccc2)cc1,?,-1%,-14%,-10%,-22%,?
COC(=O)C1=CN(c2ccc(C(C)(C)C)cc2)C(N)=C(C#N)C1c1ccc(OC)cc1 (configuration not stated),?,-5%,.,-2%,.,?
CCCCNC(=O)C1c2ccccc2OCC(=O)N1Cc1ccccn1 (configuration not stated),-22%,13%,.,9%,.,-5%
COc1ccc(/C=C2\C=Cc3ccccc32)cc1,-28%,.,-6%,.,-3%,4%
O=C(NCCc1ccccc1)C1COc2ccccc2O1 (configuration not stated),-24%,16%,-16%,12%,-16%,-8%
CCOc1ccc(NC(=O)CN(C)C(=O)c2ccccc2SCC(=O)N2CCCC2)cc1OCC,-7%,6%,10%,12%,-14%,-3%
SMILES,DT40 TDP1 no CPT,HT1080NT lethal,HepG2 viability,HT1080 IDH1KD tx,TGFb inhibitor,TDP1 cell CPT
CN(CC(=O)Nc1cccc(S(=O)(=O)N2CCOCC2)c1)CC(=O)Nc1ccc(Cl)c(C(F)(F)F)c1,7.3µM*,-12%,-2%,-27%,?,15µM*
COc1cccc(NC(=O)COC(=O)COc2cccc3c2OC(C)(C)C3)c1,-9%,3%,8%,1%,-8%,-16%
O=c1[nH]cc(CCCc2ccccc2)c(=O)[nH]1,-7%,-2%,1%,2%,-2%,0%
O=C(Nc1ccccc1C(=O)N1CCCCC1)c1cc(F)c(F)cc1Cl,-5%,2%,-28%,-26%,?,-2%
Cc1ccc(NC(=O)C(c2ccccc2)N2Cc3ccccc3C2=O)cc1Cl (configuration not stated),-14%,.,4%,.,?,?
O=C(c1ccc(N2CCN(S(=O)(=O)c3ccccc3)CC2)c([N+](=O)[O-])c1)N1CCOCC1,21µM*,0%,-31%,-4%,-18%,?
COCc1cc(=O)n2[nH]c(-c3cccc(Br)c3)cc2n1,?,4%,-2%,1%[9.24 µM],9%,-3%
Cc1ccc2nsnc2c1NC(=O)c1ccc([N+](=O)[O-])o1,23µM*,-14%,-24%,?,?,?
CC(C)Oc1ccccc1NC(=O)CSc1nc2ccccc2c(=O)n1C,?,-2%,-6%,?,?,21µM*
Cc1ccc(C(C)C)c(OCCSc2nc3ccccc3n2CC(O)CO)c1 (configuration not stated),16µM*,.,-91%,.,?,13µM*
CNC(=S)N1N=C(c2ccccc2)CC1c1ccccc1Cl (configuration not stated),?,-2%,-3%,14%,-4%,?
Cc1cccc(/N=C/c2c(O)ccc3oc4c(c23)CCCC4)n1,?,-11%,1%,-8%,16µM*,?
COc1ccc(Nc2nnc(-c3ccc(C)c(S(=O)(=O)NCc4nc5ccccc5[nH]4)c3)c3ccccc23)cc1,10µM*,.,35%,.,7.9µM*,21µM*
CC(C)C(=O)N1CCN(c2ccccc2NC(=O)c2ccc(Br)o2)CC1,?,3%,3%,0%,30%,?
COc1cc2c(C(=O)N3CCN(c4ccccc4F)CC3)cn(C)c(=O)c2cc1OC,-24%,-4%,15%,-27%,14%,-8%
CCOc1ccc(Nc2nc3cc(Cl)c(Cl)cc3nc2-n2nc(C)cc2C)cc1,4%,.,5%,.,55%,3%

# Bioassay records from PubChem.
